Laboratory results from PubChem BioAssay AID1159580 (chemical genetic matrix, 2015).
Several values for one entry are separate records, joined by “and”; a condition that tells them apart may be missing. Equal values may be shown once. About 2,000 (36%) of roughly 5,500 compounds were called active. About 18% were inconclusive and are not listed. Rule as the data show it: active = normalized growth mostly below about 0.91 (no sharp cut-off); inconclusive = no clear call, values can overlap the other calls; inactive = mostly above about 0.92. The list shows a part of the results.

Experiment: chemical genetic growth profiling, strain panel (AID 1159580);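 also: tested at 20 µM; growth read once vehicle control cultures reached saturation at 30 °C; 1 = growth at the plate median or of vehicle wells; lower values mean less growth of the strain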
Details: growth OD
[1] = S. cerevisiae deletion strains, locus YAL040C, strain CLN3, hits give low values
[2] = S. cerevisiae deletion strains, locus YDR150W, strain NUM1, hits give low values
[3] = S. cerevisiae deletion strains, locus YDR363W, strain ESC2, hits give low values
[4] = S. cerevisiae deletion strains, locus YER002W, strain NOP16, hits give low values
[5] = S. cerevisiae deletion strains, locus YJR075W, strain HOC1, hits give low values
[6] = S. cerevisiae deletion strains, locus YMR263W, strain SAP30, hits give low values
[7] = S. cerevisiae deletion strains, locus YMR307W, strain GAS1, hits give low values
[8] = S. cerevisiae deletion strains, locus YNL128W, strain TEP1, hits give low values
[9] = S. cerevisiae deletion strains, locus YNL153C, strain GIM3, hits give low values
[10] = S. cerevisiae deletion strains, locus YNL175C, strain NOP13, hits give low values
[11] = S. cerevisiae deletion strains, locus YNL197C, strain WHI3, hits give low values
[12] = S. cerevisiae deletion strains, locus YNL224C, strain SQS1, hits give low values
[13] = S. cerevisiae deletion strains, locus YNL322C, strain KRE1, hits give low values
[14] = S. cerevisiae deletion strains, locus YOR083W, strain WHI5 (second series), hits give low values
[15] = S. cerevisiae deletion strains, locus YPL055C, strain LGE1, hits give low values

Measured: normalized growth

CCCCCCCCCCC/C=C\C(C)(C)/C=C\CCCC(=O)O
inactive: [1] 1.02 | S. cerevisiae deletion strains, locus YCL061C, strain MRC1 (second series), hits give low values 1.04 | [2] 1.01 | [3] 1.04 | [4] 1.04 | [5] 1.02 | [6] 1.03 | [7] 0.974 | [8] 0.996 | [9] 0.967 | [10] 1.01 | [11] 0.985 | [12] 1 | [13] 1.02 | [14] 0.965 | [15] 1.08

NCCCC(=O)O
inactive: S. cerevisiae deletion strains, locus YAL013W, strain DEP1, hits give low values 1 and 0.982 | [1] 0.965 | S. cerevisiae deletion strains, locus YBR021W, strain FUR4, hits give low values 1.01 | S. cerevisiae deletion strains, locus YBR229C, strain ROT2, hits give low values 1.01 | S. cerevisiae deletion strains, locus YCL029C, strain bik1, hits give low values 1.04 | S. cerevisiae deletion strains, locus YDL035C, strain GPR1, hits give low values 1.01 | S. cerevisiae deletion strains, locus YDL074C, strain BRE1, hits give low values 1.01 | S. cerevisiae deletion strains, locus YDL101C, strain DUN1, hits give low values 1.01 | S. cerevisiae deletion strains, locus YDL134C, strain PPH21, hits give low values 1.01 | S. cerevisiae deletion strains, locus YDL185W, strain tfp1, hits give low values 1.01 | S. cerevisiae deletion strains, locus YDL192W, strain arf1, hits give low values 1.02 | S. cerevisiae deletion strains, locus YDR101C, strain arx1, hits give low values 1.03 | [2] 1.01 | S. cerevisiae deletion strains, locus YDR162C, strain NBP2, hits give low values 1 | S. cerevisiae deletion strains, locus YDR318W, strain mcm21, hits give low values 1.02 | [3] 1.02 | S. cerevisiae deletion strains, locus YDR388W, hits give low values 1.02 | S. cerevisiae deletion strains, locus YDR502C, strain sam2, hits give low values 1.03 | S. cerevisiae deletion strains, locus YEL061C, strain CIN8, hits give low values 1 | [4] 0.993 | S. cerevisiae deletion strains, locus YER110C, hits give low values 1.04 | S. cerevisiae deletion strains, locus YER155C, strain BEM2, hits give low values 1.01 | S. cerevisiae deletion strains, locus YER167W, strain BCK2, hits give low values 1.01 | S. cerevisiae deletion strains, locus YGL078C, strain dbp3, hits give low values 1.03 | S. cerevisiae deletion strains, locus YGL086W, strain mad1, hits give low values 1.02 | S. cerevisiae deletion strains, locus YGL248W, strain PDE1, hits give low values 1.01 | S. cerevisiae deletion strains, locus YGR078C, strain PAC10, hits give low values 1.01 | S. cerevisiae deletion strains, locus YGR135W, strain pre9, hits give low values 1.04 | S. cerevisiae deletion strains, locus YGR229C, strain SMI1, hits give low values 1.03 and 0.998 | S. cerevisiae deletion strains, locus YGR252W, strain gcn5, hits give low values 1.07 | S. cerevisiae deletion strains, locus YHR030C, strain SLT2, hits give low values 1.01 | S. cerevisiae deletion strains, locus YHR079C, strain IRE1 (second series), hits give low values 1.02 | S. cerevisiae deletion strains, locus YHR079C, strain IRE1, hits give low values 0.994 | S. cerevisiae deletion strains, locus YHR094C, strain hxt1, hits give low values 1.02 | S. cerevisiae deletion strains, locus YHR129C, strain ARP1, hits give low values 1 | S. cerevisiae deletion strains, locus YHR200W, strain rpn10, hits give low values 1.02 | S. cerevisiae deletion strains, locus YIL066C, strain RNR3, hits give low values 1.01 | S. cerevisiae deletion strains, locus YIL073C, strain SPO22, hits give low values 1.06 | S. cerevisiae deletion strains, locus YIL125W, strain kgd1, hits give low values 1.02 | S. cerevisiae deletion strains, locus YIR030C, strain dcg1, hits give low values 1.04 | S. cerevisiae deletion strains, locus YJL095W, strain BCK1, hits give low values 1.01 and 0.999 | S. cerevisiae deletion strains, locus YJL134W, strain LCB3, hits give low values 1.01 | S. cerevisiae deletion strains, locus YJL168C, strain set2, hits give low values 1.03 | S. cerevisiae deletion strains, locus YJL187C, strain SWE1 (second series), hits give low values 1.01 | S. cerevisiae deletion strains, locus YJR043C, strain POL32, hits give low values 1 | S. cerevisiae deletion strains, locus YJR066W, strain TOR1, hits give low values 0.949 | [5] 1.01 | S. cerevisiae deletion strains, locus YKL009W, strain mrt4, hits give low values 0.999 | S. cerevisiae deletion strains, locus YKL068W, hits give low values 1.01 | S. cerevisiae deletion strains, locus YKL085W, strain MDH1 (second series), hits give low values 1 | S. cerevisiae deletion strains, locus YKL085W, strain MDH1, hits give low values 1 | S. cerevisiae deletion strains, locus YKL190W, strain CNB1, hits give low values 1 | S. cerevisiae deletion strains, locus YKR001C, strain vps1, hits give low values 1.03 | S. cerevisiae deletion strains, locus YLR039C, strain RIC1, hits give low values 0.999 | S. cerevisiae deletion strains, locus YLR058C, strain SHM2, hits give low values 1.01 | S. cerevisiae deletion strains, locus YLR102C, strain apc9, hits give low values 1.03 | S. cerevisiae deletion strains, locus YLR113W, strain HOG1, hits give low values 0.996 | S. cerevisiae deletion strains, locus YLR262C, strain YPT6, hits give low values 1 | S. cerevisiae deletion strains, locus YLR268W, strain sec22, hits give low values 1.03 | S. cerevisiae deletion strains, locus YLR330W, strain CHS5, hits give low values 1 | S. cerevisiae deletion strains, locus YLR342W, strain FKS1 (second series), hits give low values 0.994 | S. cerevisiae deletion strains, locus YLR371W, strain rom2, hits give low values 1.03 | S. cerevisiae deletion strains, locus YLR418C, strain cdc73, hits give low values 1.08 | S. cerevisiae deletion strains, locus YML016C, strain PPZ1, hits give low values 1.01 | S. cerevisiae deletion strains, locus YML032C, strain rad52, hits give low values 1.04 | S. cerevisiae deletion strains, locus YML124C, strain tub3, hits give low values 1.03 | S. cerevisiae deletion strains, locus YMR078C, strain ctf18, hits give low values 1.03 | S. cerevisiae deletion strains, locus YMR223W, strain ubp8, hits give low values 1.02 | [6] 1.01 | [7] 1.02 | S. cerevisiae deletion strains, locus YNL067W, strain RPL9B, hits give low values 1.01 | [8] 1.02 and 0.979 | [9] 1.01 | [10] 0.995 | S. cerevisiae deletion strains, locus YNL183C, strain NPR1, hits give low values 0.918 | [11] 0.975 | [12] 1.02 | S. cerevisiae deletion strains, locus YNL233W, strain BNI4, hits give low values 1 | S. cerevisiae deletion strains, locus YNL250W, strain rad50, hits give low values 1.03 | S. cerevisiae deletion strains, locus YNL271C, strain bni1, hits give low values 1.03 | S. cerevisiae deletion strains, locus YNL298W, strain CLA4, hits give low values 1.05 | S. cerevisiae deletion strains, locus YNL307C, strain MCK1, hits give low values 1.03 | [13] 1.01 and 0.99 | S. cerevisiae deletion strains, locus YNR052C, strain pop2, hits give low values 1.02 | S. cerevisiae deletion strains, locus YOL006C, strain TOP1, hits give low values 1.03 | S. cerevisiae deletion strains, locus YOL012C, strain htz1 1.29 | S. cerevisiae deletion strains, locus YOL147C, strain pex11, hits give low values 1.04 | S. cerevisiae deletion strains, locus YOR061W, strain CKA2, hits give low values 1.01 | S. cerevisiae deletion strains, locus YOR069W, strain VPS5, hits give low values 1 | [14] 0.99 | S. cerevisiae deletion strains, locus YOR136W, strain idh2, hits give low values 1.02 | S. cerevisiae deletion strains, locus YOR144C, strain elg1, hits give low values 1.03 | S. cerevisiae deletion strains, locus YOR184W, strain ser1, hits give low values 1.03 | S. cerevisiae deletion strains, locus YOR231W, strain MKK1, hits give low values 1 | S. cerevisiae deletion strains, locus YOR316C, strain cot1, hits give low values 1.03 | [15] 1.03 | S. cerevisiae deletion strains, locus YPL241C, strain CIN2, hits give low values 0.999 | S. cerevisiae deletion strains, locus YPL256C, strain CLN2, hits give low values 0.985 | S. cerevisiae deletion strains, locus YPR119W, strain clb2, hits give low values 1.02 | S. cerevisiae deletion strains, locus YPR141C, strain kar3, hits give low values 1.02 | S. cerevisiae deletion strains, locus YPR163C, strain tif3, hits give low values 1.04 | S. cerevisiae deletion strains, locus YPR167C, strain met16, hits give low values 1.02 | S. cerevisiae deletion strains, strain wtn01, hits give low values 1.03 | S. cerevisiae strains, strain wild type, hits give low values 1.01
